PubChem BioAssay
Calls of active or inactive are those of the source.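 Rule for the calls, unless noted: active = GFP response above 150% of the DMSO level; inconclusive = fewer than 70 events counted for a yeast strain; inactive = the rest.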

Key:
[1] = hit retest on RPL19A-GFP reporter strain – cell-based, S. cerevisiae, flow cytometry, cherry picks, mother/daughter gates, confirmation (AID 2270;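 active = GFP response below 50% of the DMSO control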); details: 3 h, at 10 µM, stronger effect = lower value, 100 = same GFP as DMSO wells
[2] = yeast TOR pathway reporter LAP4-GFP change – cell-based, cherry picks, flow cytometry, mother/daughter gates, confirmation (AID 2271;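 active = GFP response above 150% of the DMSO control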;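 note: ratio of sample to DMSO plate mean so 100% equals DMSO level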); details: S. cerevisiae LAP4-GFP strain, 3 h, at 10 µM, stronger effect = higher value
[3] = TOR pathway CIT2 reporter hit retest – S. cerevisiae, GFP fusion, cherry picks, mother/daughter gates, confirmation (AID 2274); details: S. cerevisiae CIT2-GFP strain, flow cytometry, 3 h, at 10 µM, stronger effect = higher value
[4] = measured here: daughter cell gate
[5] = measured here: mother cell gate
[6] = measured here: daughter cell gate response
[7] = measured here: mother cell gate response

| SMILES | GFP response vs DMSO [1] | GFP response vs DMSO [1, 4] | GFP response vs DMSO [1, 5] | GFP response relative to DMSO [2] | GFP response relative to DMSO [2, 6] | GFP response relative to DMSO [2, 7] | GFP response, % of DMSO [3] | GFP response, % of DMSO [3, 4] | GFP response, % of DMSO [3, 5] |
| --- | --- | --- | --- | --- | --- | --- | --- | --- | --- |
| CN1CCN(c2ccc([N+](=O)[O-])c(Sc3ccccn3)c2)CC1 | 98.4% (inactive) | 98.9% | 99.5% | 95.4% (inactive) | 96% | 95.1% | 103% (inactive) | 103% | 102% |
| O=c1[nH]c(=O)n(Cc2ccc(F)cc2)c(O)c1C=NCCN1CCCCC1 | 96.9% (inactive) | 97% | 94.8% | 95.3% (inactive) | 94.4% | 94.4% | 95.8% (inactive) | 97.6% | 94.9% |
| O=C1NC(=O)N(Cc2ccco2)C(=O)/C1=C/c1ccc(-c2cccc([N+](=O)[O-])c2)o1 | 102% (inactive) | 102% | 96.7% | 167% (active) | 151% | 176% | 93% (inactive) | 95.6% | 85.8% |
| N#CC(C#N)=Cc1ccc(N2CCCC2)cc1 | 105% (inactive) | 102% | 107% | 111% (inactive) | 109% | 112% | 105% (inactive) | 106% | 104% |
